Assay results published in PubChem BioAssay AID1159580 (chemical genetic matrix, 2015).
The whole screen tested about 5,500 compounds, of which about 2,000 (36%) were called active. Roughly 18% stayed inconclusive and do not appear here. No stated cut-off is given here; in the data, active means normalized growth mostly below about 0.91 (no sharp cut-off); inconclusive means no clear call, values can overlap the other calls; inactive means mostly above about 0.92. Some of the results follow.

Test: chemical genetic growth profiling, strain panel (AID 1159580);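 further: tested at 20 µM; growth read once vehicle control cultures reached saturation at 30 °C; 1 = growth at the plate median or of vehicle wells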
Conditions: S. cerevisiae deletion strains, growth OD

Measured: normalized growth

COc1cc(OC)c2c(c1)OC(c1ccc(OC)c(OC)c1)C(O)C2 (centres undefined)
inactive: locus YBR021W, strain FUR4, stronger effect = lower value 1.04 | locus YBR229C, strain ROT2, stronger effect = lower value 1.01 | locus YCL029C, strain bik1, stronger effect = lower value 1.03 | locus YDL035C, strain GPR1, stronger effect = lower value 1.08 | locus YDL074C, strain BRE1, stronger effect = lower value 1.11 | locus YDL101C, strain DUN1, stronger effect = lower value 1.02 | locus YDL185W, strain tfp1, stronger effect = lower value 1.03 | locus YDL192W, strain arf1, stronger effect = lower value 1.02 | locus YDR101C, strain arx1, stronger effect = lower value 0.991 | locus YDR162C, strain NBP2, stronger effect = lower value 1.04 | locus YDR318W, strain mcm21, stronger effect = lower value 1.03 | locus YDR388W, stronger effect = lower value 1 | locus YDR502C, strain sam2, stronger effect = lower value 1.03 | locus YER110C, stronger effect = lower value 1.01 | locus YER155C, strain BEM2, stronger effect = lower value 0.999 | locus YER167W, strain BCK2, stronger effect = lower value 1 | locus YGL078C, strain dbp3, stronger effect = lower value 1.03 | locus YGL086W, strain mad1, stronger effect = lower value 1.02 | locus YGL248W, strain PDE1, stronger effect = lower value 1.06 | locus YGR078C, strain PAC10, stronger effect = lower value 1.04 | locus YGR135W, strain pre9, stronger effect = lower value 1.05 | locus YGR252W, strain gcn5, stronger effect = lower value 1.05 | locus YHR030C, strain SLT2, stronger effect = lower value 1.02 | locus YHR079C, strain IRE1 (second series), stronger effect = lower value 1.02 | locus YHR094C, strain hxt1, stronger effect = lower value 1.01 | locus YHR129C, strain ARP1, stronger effect = lower value 1.02 | locus YHR200W, strain rpn10, stronger effect = lower value 1.04 | locus YIL066C, strain RNR3, stronger effect = lower value 1.02 | locus YIL073C, strain SPO22, stronger effect = lower value 1.16 | locus YIL125W, strain kgd1, stronger effect = lower value 1.02 | locus YIR030C, strain dcg1, stronger effect = lower value 1.02 | locus YJL095W, strain BCK1, stronger effect = lower value 1.07 | locus YJL134W, strain LCB3, stronger effect = lower value 1.01 | locus YJL168C, strain set2, stronger effect = lower value 1.01 | locus YJL187C, strain SWE1 (second series), stronger effect = lower value 1.05 | locus YJR043C, strain POL32, stronger effect = lower value 1.06 | locus YKL009W, strain mrt4, stronger effect = lower value 1.04 | locus YKL068W, stronger effect = lower value 0.998 | locus YKL085W, strain MDH1 (second series), stronger effect = lower value 1.01 | locus YKL085W, strain MDH1, stronger effect = lower value 1.01 | locus YKR001C, strain vps1, stronger effect = lower value 1.03 | locus YLR039C, strain RIC1, stronger effect = lower value 1.17 | locus YLR058C, strain SHM2, stronger effect = lower value 1.03 | locus YLR102C, strain apc9, stronger effect = lower value 1.01 | locus YLR268W, strain sec22, stronger effect = lower value 1.01 | locus YLR371W, strain rom2, stronger effect = lower value 1.05 | locus YLR418C, strain cdc73, stronger effect = lower value 1.04 | locus YML016C, strain PPZ1, stronger effect = lower value 1.01 | locus YML032C, strain rad52, stronger effect = lower value 1.02 | locus YML124C, strain tub3, stronger effect = lower value 1 | locus YMR078C, strain ctf18, stronger effect = lower value 1.02 | locus YMR223W, strain ubp8, stronger effect = lower value 1.02 | locus YMR307W, strain GAS1, stronger effect = lower value 1.22 | locus YNL067W, strain RPL9B, stronger effect = lower value 1.01 | locus YNL233W, strain BNI4, stronger effect = lower value 1.05 | locus YNL250W, strain rad50, stronger effect = lower value 1.05 | locus YNL271C, strain bni1, stronger effect = lower value 1.01 | locus YNL298W, strain CLA4, stronger effect = lower value 1.03 | locus YNL307C, strain MCK1, stronger effect = lower value 1.01 | locus YNR052C, strain pop2, stronger effect = lower value 1.05 | locus YOL012C, strain htz1 1.04 | locus YOL147C, strain pex11, stronger effect = lower value 1.03 | locus YOR061W, strain CKA2, stronger effect = lower value 1.01 | locus YOR069W, strain VPS5, stronger effect = lower value 1.02 | locus YOR136W, strain idh2, stronger effect = lower value 1.02 | locus YOR144C, strain elg1, stronger effect = lower value 1.01 | locus YOR184W, strain ser1, stronger effect = lower value 1.02 | locus YOR316C, strain cot1, stronger effect = lower value 1.03 | locus YPL241C, strain CIN2, stronger effect = lower value 1.02 | locus YPR119W, strain clb2, stronger effect = lower value 1.01 | locus YPR141C, strain kar3, stronger effect = lower value 1.02 | locus YPR163C, strain tif3, stronger effect = lower value 1.02 | locus YPR167C, strain met16, stronger effect = lower value 1.04 | strain wtn01, stronger effect = lower value 1.03
